Experimental data as given in PubChem BioAssay AID720519 (National Center for Advancing Translational Sciences (NCATS), 2013).
Inconclusive results are not listed. The source made the active and inactive calls. Calls follow the shape of the dose curve; as a rule, active = well fitted activation curve with a large enough effect; inconclusive = small, poorly fitted or top-dose-only effect; inactive = flat fitted curve, though single readings scatter.

test: qHTS for Inhibitors of Cell Surface uPA Generation: Confirmatory Assay for Cherry-picked Compounds; settings: cell surface uPA activity generation, qHTS confirmation; series mostly up to 115 µM
How it was run: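 RAW 264.7 cells at 4000/well, incubated overnight, then treated with compounds. After 24 h at 37 C, viability was read by ATPlite luminescence. An increase in signal indicates blocked uPA-dependent LF entry.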

Potency, inactive:
O=C(O)CC1(CC(=O)NCc2ccc(Cl)cc2)CCCCC1
CCOC(=O)CN1C(=O)N[C@@H](c2ccco2)C(C(=O)OC)=C1C
COc1ccc(C(C(=O)NC2CCCC2)N(C(=O)c2ccoc2C)c2ccc(C)c(C)c2)cc1 (stereo not drawn)
CCOc1ccc(C(=O)NCCO)cc1
CCC(C(=O)NCc1ccc(C)cc1)c1ccccc1 (stereo not drawn)
O=C(COc1ccc(C(=S)N2CCOCC2)cc1)N1CCOCC1
Cc1nn(CC(=O)OCC(=O)NC(C)c2ccccc2)c(C)c1[N+](=O)[O-] (stereo not drawn)
CCN(CC(=O)Nc1c(F)cccc1F)C(=O)c1ccc(-c2ccc(C(C)=O)cc2)o1
NC(=O)c1ccc(NC(=O)CN2CCN(S(=O)(=O)c3ccc4ccccc4c3)CC2)cc1
CCc1ccc(N2CC(C(=O)Nc3ccc4c(c3)OCO4)CC2=O)cc1 (stereo not drawn)
CCN1CCN(Cc2ccc(NC(=O)c3cc(NC(=O)c4cncc(-c5cccs5)c4)cc(OC)c3)cc2C(F)(F)F)CC1
CC(C)CNC(=O)COC(=O)CCC(=O)c1cccs1
CCN(CC)CCNC(=O)/C(=C/c1cn(CC)c2ccccc12)NC(=O)c1cc(OC)c(OC)c(OC)c1
COCCn1c(SCC(=O)Nc2ccc(F)cc2)nc2ccccc2c1=O
Cc1ccc(S(=O)(=O)NCC(=O)OC(C)C(=O)NCc2ccc3c(c2)OCO3)cc1 (stereo not drawn)
COc1cc(SC)ccc1C(=O)OCc1nc2ccsc2c(=O)[nH]1
COc1ccc(-n2nc(C(=O)Nc3cc(OC)c(OC)c(OC)c3)c3ccccc3c2=O)c(OC)c1
O=C(Cc1n[nH]c(=O)c2ccccc12)Nc1cccc(S(=O)(=O)N2CCCCCC2)c1
Cc1ccc(CN2CCN(Cc3cc4ccccc4o3)CC2CCO)cc1 (stereo not drawn)
COc1ccccc1CCNC(=O)C(=O)NCC1OCCN1S(=O)(=O)c1ccc(OC)c(OC)c1 (stereo not drawn)
CCOC(=O)C1(CC2CCCCO2)CCN(Cc2nccn2-c2cccc(C)c2)CC1 (stereo not drawn)
COc1cc(C(=O)N/N=C(\Cc2ncc[nH]2)c2ccccc2)cc(OC)c1OC
Cc1cccc(NC(=O)C2CCCN(S(=O)(=O)c3ccc4[nH]c(=O)ccc4c3)C2)c1 (stereo not drawn)
CC(C)NC(=O)CN1CCC(c2nc3ccccc3[nH]2)CC1
Cc1ccsc1/C=C(\C#N)C(=O)NC1CCS(=O)(=O)C1 (stereo not drawn)
CCOc1ccc(OCC)c(NC(=O)c2ccc(CNc3c(N4CCCC4)c(=O)c3=O)cc2)c1
Cc1nn2c(=O)cc(CSc3nc4ccccc4[nH]3)nc2s1
CC(=O)c1ccc(NC(=O)Nc2ccc(Br)cc2C)cc1
CCC(C)Sc1nnc(NS(=O)(=O)Cc2ccccc2)s1 (stereo not drawn)
O=C(Cc1ccc(Cl)cc1)NC(=S)Nc1ccccc1O
COCC(=O)N1CCC(n2nccc2NC(=O)c2ccccc2OC)CC1
CCCCn1c(N)c(N(Cc2ccccc2OC)C(=O)COc2ccc(C)cc2)c(=O)[nH]c1=O
COc1ccccc1NC(=O)Cn1nnc(-c2ccccc2NC(=O)c2cc3ccccc3oc2=O)n1
O=C(NNC(=O)c1cccc(-n2cccc2)c1)c1ccc(F)cc1
CCN(CC)CCCNC(=O)c1cn(C)c(=O)c2c1c1ccccc1n2C
O=C1NCCN1C(=O)N(c1ccccc1)c1ccccc1
CC1(C)CC2(CC(c3ccccc3)Oc3cc(O)ccc32)NC(=S)N1 (stereo not drawn)
CC(C)(C)OC(=O)NCCCCCNC(=O)c1[nH]cnc1C(=O)Nc1ccc(Cl)cc1
